From PubChem BioAssay (EPA / NIEHS)
Results filed as inconclusive are left out. Active and inactive are the calls of the source. How the source made its calls, unless noted: active means hit-call score of the fitted dose curve at least 0.9, where 1 is the maximum; inconclusive means response in the unintended direction; inactive means score below 0.9.

Legend:
[1] = target: Cellular tumor antigen p53 (Homo sapiens) (UniProt P04637); experiment: TOX21_p53_BLA_p2_ratio: Tox21 HCT-116 p53 Agonism Beta-lactamase Assay, Ratio, Phase 2 (AID 2283592)
Chain of Cellular tumor antigen p53 (Homo sapiens) (P04637 whole entry, looked up): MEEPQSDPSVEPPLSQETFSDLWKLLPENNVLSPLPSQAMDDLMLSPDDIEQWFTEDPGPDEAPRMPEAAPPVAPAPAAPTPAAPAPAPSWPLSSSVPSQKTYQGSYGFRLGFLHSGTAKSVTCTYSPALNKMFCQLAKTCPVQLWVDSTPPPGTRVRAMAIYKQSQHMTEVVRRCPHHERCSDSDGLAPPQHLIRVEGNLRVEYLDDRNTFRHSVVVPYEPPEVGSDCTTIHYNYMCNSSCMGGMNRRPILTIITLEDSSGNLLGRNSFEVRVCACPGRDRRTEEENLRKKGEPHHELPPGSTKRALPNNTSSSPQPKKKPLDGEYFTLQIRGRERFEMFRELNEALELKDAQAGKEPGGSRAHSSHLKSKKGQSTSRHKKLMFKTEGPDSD
Outline: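 Read-out is the blue/green (460/530 nm, 405 nm excitation) ratio after 2 h CCF4-AM loading, fitted as gain versus DMSO. Compounds, pinned at 217-fold dilution from DMSO stocks, stayed 16 h on HCT-116 beta-lactamase reporter cells seeded 5 h earlier.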

[2] = target: Cellular tumor antigen p53 (Homo sapiens) (UniProt P04637); experiment: TOX21_p53_BLA_p5_ratio: Tox21 HCT-116 p53 Agonism Beta-lactamase Assay, Ratio, Phase 5 (AID 2283599)
Outline: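 HCT-116 cells carrying a p53-inducible beta-lactamase reporter were seeded at 4000 cells/well and dosed after 5 h with compound in DMSO (217-fold dilution). After 16 h at 37C, CCF4-AM substrate was added for 2 h, and the 460/530 nm emission ratio was scored as gain-of-signal versus DMSO.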

[3] = target: Cellular tumor antigen p53 (Homo sapiens) (UniProt P04637); experiment: TOX21_p53_BLA_p4_ratio: Tox21 HCT-116 p53 Agonism Beta-lactamase Assay, Ratio, Phase 4 (AID 2283601)
Outline: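 HCT116 cells carrying an inducible beta-lactamase reporter were plated at 4000 cells/well, rested 5 h, then exposed to compounds in DMSO (217-fold dilution) for 16 h at 37C. CCF4-AM substrate was loaded 2 h at room temperature; 460/530 nm emission ratio scored gain-of-signal versus DMSO.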

[4] = TOX21_p53_BLA_p5_viability: Viability Assessment in the Tox21 HCT-116 p53 Agonism Beta-lactamase Assay, Phase 5 (AID 2283600)
Outline: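 Viability came from CellTiter-Glo ATP luminescence, read after 30 min at room temperature. Before this, HCT-116 p53-bla cells (4000/well) had 16 hours of compound exposure at 37C, with DMSO stocks diluted 217-fold on transfer.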

[5] = CCTE_Shafer_MEA_dev_per_burst_spike_percent: CCTE's Neural Network Formation Assay for Percent of Spikes in a Burst, Shafer Lab (AID 2284032; active means hit-call score of the fitted dose curve at least 0.9, where 1 is the maximum; inactive means score below 0.9)
Outline: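 Value is trapezoidal AUC over recordings on days 5, 7, 9 and 12 of the well-mean fraction of spikes falling in single-electrode bursts; rat cortical cultures exposed continuously from plating, treatment renewed DIV 5 and 9, fitted downward against DMSO.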

[6] = CCTE_Shafer_MEA_dev_active_electrodes_number: CCTE's Neural Network Formation Assay for Number of Active Electrodes, Shafer Lab (AID 2284040)
Outline: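 Developing rat cortical networks on MEAs, exposed DIV 0–12. Value is the AUC of active-electrode counts (≥5 spikes/min) from days 5, 7, 9, 12, relative to DMSO.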

[7] = CCTE_Shafer_MEA_dev_per_burst_interspike_interval: CCTE's Neural Network Formation Assay for Burst Interspike Interval, Shafer Lab (AID 2284044; active means hit-call score of the fitted dose curve at least 0.9, where 1 is the maximum; inactive means score below 0.9)
Outline: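 Mean interspike interval within single-electrode bursts, averaged over bursting electrodes, from rat cortical cultures on MEA plates recorded on days 5, 7, 9 and 12. Continuous compound exposure from plating; trapezoidal AUC fitted downward relative to DMSO.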

[8] = CCTE_Shafer_MEA_dev_burst_duration_mean: CCTE's Neural Network Formation Assay for Mean Burst Duration, Shafer Lab (AID 2284045; active means hit-call score of the fitted dose curve at least 0.9, where 1 is the maximum; inactive means score below 0.9)
Outline: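 Network-formation assay in primary rat cortical neurons; treatment spans twelve days of development. Mean burst duration per well is integrated by trapezoidal AUC and fitted in the loss-of-signal direction against DMSO baseline.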

[9] = CCTE_Shafer_MEA_dev_interburst_interval_mean: CCTE's Neural Network Formation Assay for Mean Interburst Interval, Shafer Lab (AID 2284046; active means hit-call score of the fitted dose curve at least 0.9, where 1 is the maximum; inactive means score below 0.9;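 further: well-mean interburst interval of bursting electrodes as AUC over four recording days; curve fitted for decrease in interburst interval relative to DMSO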)
Outline: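 Developing rat cortical networks on 48-well MEAs receive compound from the day of plating. Burst intervals from each active electrode are averaged per well, and AUC over the recording days is fitted in the negative direction against DMSO.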

[10] = CCTE_Shafer_MEA_dev_inter_network_spike_interval_mean: CCTE's Neural Network Formation Assay for Mean Inter-network Spike Interval, Shafer Lab (AID 2284047; active means hit-call score of the fitted dose curve at least 0.9, where 1 is the maximum; inactive means score below 0.9)
Outline: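 Rat cortical cultures, 1.5 x 10^5 cells/well on 48-well MEA plates; continuous exposure days 0–12, medium and compound refreshed DIV 5, 9. Mean time between consecutive network-spike peaks; AUC across DIV 5/7/9/12; DMSO baseline, negative fitting direction.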

[11] = CCTE_Shafer_MEA_dev_network_spike_number: CCTE's Neural Network Formation Assay for Number of Network Spikes, Shafer Lab (AID 2284048; active means hit-call score of the fitted dose curve at least 0.9, where 1 is the maximum; inactive means score below 0.9;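 further: synchronized bursts across electrodes counted on days 5 7 9 12 and integrated as AUC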)
Outline: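 Extracellular recordings from 16-electrode wells track network formation in rat cortical cultures under continuous treatment from plating. The endpoint is network spike number, expressed as AUC across DIV 5–12 relative to DMSO vehicle.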

[12] = CCTE_Shafer_MEA_dev_network_spike_peak: CCTE's Neural Network Formation Assay for Mean Number of Electrodes in Network Spike, Shafer Lab (AID 2284049; active means hit-call score of the fitted dose curve at least 0.9, where 1 is the maximum; inactive means score below 0.9)
Outline: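 Continuous 12-day exposure of rat cortical cultures, starting at plating, on MEA plates. Endpoint: electrodes participating in network-spike peaks, AUC across DIV 5–12, DMSO as negative control.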

[13] = CCTE_Shafer_MEA_dev_spike_duration_mean: CCTE's Neural Network Formation Assay for Mean Spike Duration, Shafer Lab (AID 2284051; active means hit-call score of the fitted dose curve at least 0.9, where 1 is the maximum; inactive means score below 0.9;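 further: mean network spike duration pooled as area under curve over DIV 5 to 12 recordings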)
Outline: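 Readout is the average length of network spikes, clustered firing across electrodes, summed over DIV 5, 7, 9 and 12 as area under the curve. Neurons from rat cortex developed networks on MEA plates under continuous 12-day exposure.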

[14] = CCTE_Shafer_MEA_dev_network_spike_duration_std: CCTE's Neural Network Formation Assay for Standard Deviation of Network Spike Duration, Shafer Lab (AID 2284052; active means hit-call score of the fitted dose curve at least 0.9, where 1 is the maximum; inactive means score below 0.9;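 further: area under curve of spike duration SD across recording days 5 to 12; hits are decreases in network spike duration SD versus DMSO vehicle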)
Outline: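 Read-out is the trapezoidal area-under-the-curve across recordings made on days 5, 7, 9 and 12, fitted in the negative direction against DMSO baseline. Neurons were primary rat cortical cells treated from day 0, with treatment renewed at each feed.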

[15] = CCTE_Shafer_MEA_dev_per_network_spike_spike_number_mean: CCTE's Neural Network Formation Assay for Mean Number of Spikes in a Network Spike, Shafer Lab (AID 2284053; active means hit-call score of the fitted dose curve at least 0.9, where 1 is the maximum; inactive means score below 0.9)
Outline: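 Continuous twelve-day exposure of developing rat cortical networks grown over 16 microelectrodes per well; spontaneous firing is captured at four time points, and the per-network-spike spike number is integrated over development by trapezoidal AUC.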

[16] = CCTE_Shafer_MEA_dev_per_network_spike_spike_percent: CCTE's Neural Network Formation Assay for Percent of Spikes in a Network Spike, Shafer Lab (AID 2284054; active means hit-call score of the fitted dose curve at least 0.9, where 1 is the maximum; inactive means score below 0.9)
Outline: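 Developing networks of rat cortical neurons are dosed at day 0 and recorded extracellularly four times up to day 12. The endpoint is the area under the curve of percent spikes in network spikes, fitted in the negative direction relative to DMSO.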

[17] = CCTE_Shafer_MEA_dev_mutual_information_norm: CCTE's Neural Network Formation Assay for Mutual Information Normalization, Shafer Lab (AID 2284091; active means hit-call score of the fitted dose curve at least 0.9, where 1 is the maximum; inactive means score below 0.9)
Outline: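 Exposure of primary rat cortical neurons began at plating and ran to DIV 12, with full media and treatment renewal after DIV 5 and 9 recordings. Mutual information AUC (DIV 5–12) was analysed for loss versus DMSO.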

[18] = CCTE_Shafer_MEA_dev_correlation_coefficient_mean: CCTE's Neural Network Formation Assay for Mean Correlation Coefficient, Shafer Lab (AID 2284093; active means hit-call score of the fitted dose curve at least 0.9, where 1 is the maximum; inactive means score below 0.9)
Outline: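 Read-out: well-mean correlation coefficient of spike trains between electrode pairs, collapsed over four recording days as trapezoidal area-under-the-curve. Developing rat cortical neuron networks grown on MEAs received test chemical continuously from plating.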

PGR (gene 5241) [19] = target: PGR (gene 5241) (UniProt P06401); experiment: TOX21_PR_BLA_Followup_Agonist_ratio: Tox21 HEK293 Progesterone Receptor (PR) Agonism Beta-lactamase Follow-Up Assay, Ratio (AID 2283933)
Chain of PGR (gene 5241) (P06401 whole entry, looked up, the tested form may be a part): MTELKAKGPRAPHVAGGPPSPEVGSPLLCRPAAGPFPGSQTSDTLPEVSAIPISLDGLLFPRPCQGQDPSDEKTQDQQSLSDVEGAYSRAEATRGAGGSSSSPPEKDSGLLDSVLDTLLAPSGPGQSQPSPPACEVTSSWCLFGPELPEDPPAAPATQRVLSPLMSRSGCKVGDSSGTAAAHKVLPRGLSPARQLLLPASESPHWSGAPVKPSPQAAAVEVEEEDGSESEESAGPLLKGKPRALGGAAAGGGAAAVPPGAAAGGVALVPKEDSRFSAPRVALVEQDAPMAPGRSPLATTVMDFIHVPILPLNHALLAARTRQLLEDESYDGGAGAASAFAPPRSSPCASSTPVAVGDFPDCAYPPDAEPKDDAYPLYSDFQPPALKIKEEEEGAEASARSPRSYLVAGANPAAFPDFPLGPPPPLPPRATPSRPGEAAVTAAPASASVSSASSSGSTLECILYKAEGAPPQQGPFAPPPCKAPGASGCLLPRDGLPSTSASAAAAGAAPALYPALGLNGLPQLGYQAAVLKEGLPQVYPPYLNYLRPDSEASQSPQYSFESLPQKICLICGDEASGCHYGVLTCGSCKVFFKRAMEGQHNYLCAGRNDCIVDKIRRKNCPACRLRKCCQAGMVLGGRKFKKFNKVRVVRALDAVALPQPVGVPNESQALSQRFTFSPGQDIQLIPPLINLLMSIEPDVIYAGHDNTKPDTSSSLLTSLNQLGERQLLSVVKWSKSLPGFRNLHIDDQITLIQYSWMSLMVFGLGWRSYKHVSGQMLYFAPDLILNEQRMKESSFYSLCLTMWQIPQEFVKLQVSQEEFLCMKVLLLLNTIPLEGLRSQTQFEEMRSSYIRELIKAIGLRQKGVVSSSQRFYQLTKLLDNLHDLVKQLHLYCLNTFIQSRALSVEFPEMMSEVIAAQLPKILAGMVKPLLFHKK
Outline: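 Read-out: ratio of cleaved (ch2) to uncleaved (ch1) beta-lactamase substrate fluorescence, gain-of-signal relative to DMSO baseline. Cells: PR-UAS-bla HEK293T, 2% charcoal-stripped FBS; compound exposure 16 hr, 37C; substrate 2 hr, RT.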

PGR (gene 5241) [20] = target: PGR (gene 5241) (UniProt P06401); experiment: TOX21_PR_BLA_Followup_Antagonist_ratio: Tox21 HEK293 Progesterone Receptor (PR) Antagonism Beta-lactamase Follow-Up Assay, Ratio (AID 2283934)
Outline: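 Read-out: blue/green beta-lactamase FRET ratio (cleaved ch2 over uncleaved ch1), fitted relative to DMSO baseline. Cells: PR-UAS-bla HEK293T, GAL4-UAS reporter, stimulated with 1 nM R5020 final; 16 hr compound exposure, 37C.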

[21] = TOX21_PR_BLA_Followup_Agonist_viability: Viability Assessment in the Tox21 HEK293 Progesterone Receptor (PR) Agonism Beta-lactamase Follow-Up Assay (AID 2283935);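 further: signal loss means lower viability so actives are cytotoxic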
Outline: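 Luminescent ATP quantitation (CellTiter-Glo, 30 min, room temperature) in the same wells as the beta-lactamase read, on PR-UAS-bla HEK293T cells exposed to compound for 16 hr at 37C in 2% charcoal-stripped serum.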

PGR (gene 5241) [22] = target: PGR (gene 5241) (UniProt P06401); experiment: TOX21_PR_LUC_Followup_Agonist: Tox21 HEK293 Progesterone Receptor (PR) Agonism Luciferase Follow-Up Assay (AID 2283937; active means hit-call score of the fitted dose curve at least 0.9, where 1 is the maximum; inactive means score below 0.9)
Outline: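 Luminescence read-out (ONE-Glo, 30 min at room temperature) of PR-driven luciferase in HEK293-PR-A-luc cells after 16 h compound exposure at 37C; gain of signal fitted relative to DMSO baseline.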

PGR (gene 5241) [23] = target: PGR (gene 5241) (UniProt P06401); experiment: TOX21_PR_LUC_Followup_Antagonist: Tox21 HEK293 Progesterone Receptor (PR) Antagonism Luciferase Follow-Up Assay (AID 2283938);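 further: curve fitted upward as signal gain over DMSO baseline despite antagonist label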
Outline: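 Luminescence from ONE-Glo was measured 30 min after reagent addition, following 16 h exposure of HEK293-PR-A-luc cells (3,000/well, plated 5 h earlier) to DMSO-dissolved compounds at 37C; DMSO served as baseline.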

[24] = TOX21_PR_LUC_Followup_Antagonist_viability: Viability Assessment in the Tox21 HEK293 Progesterone Receptor (PR) Antagonism Luciferase Follow-Up Assay (AID 2283940)
Outline: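 Read-out: CellTiter-Glo ATP luminescence, loss of signal taken as reduced viability. Cells: HEK293-PR-A-luc, 3,000/well, 5 h settling, then 16 h compound exposure at 37C, 0% CO2.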

[25] = TOX21_PR_LUC_Followup_Agonist_viability: Viability Assessment in the Tox21 HEK293 Progesterone Receptor (PR) Agonism Luciferase Follow-Up Assay (AID 2283941);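 further: loss of signal means cytotoxicity so actives lower viability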
Outline: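 Cytotoxicity counter-screen: ATP content by CellTiter-Glo luminescence, loss of signal = reduced viability. HEK293-PR-A-luc, 3,000 cells/well, compound exposure 16 h, 37C.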

[26] = CCTE_Harrill_HTTr_Viability_MCF7: CCTE's 6-hour Cell Viability Assessment for the High-Throughput Transcriptomics (HTTr) Platform, in MCF-7 cells cultured in DMEM + 10% fetal bovine serum, Harrill Lab (AID 2284010; active means hit-call score of the fitted dose curve at least 0.9, where 1 is the maximum; inactive means score below 0.9)
Outline: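 PI exclusion, high-content imaging; 8-pt dilution series, 6 h exposure; bidirectional fit vs DMSO (neg. ctrl/baseline); gain of signal = loss of membrane integrity.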

[27] = CCTE_Harrill_HTTr_Apoptosis_MCF7: CCTE's 6-hour Apoptosis Assessment for the High-Throughput Transcriptomics (HTTr) Platform, in MCF-7 cells cultured in DMEM + 10% fetal bovine serum, Harrill Lab (AID 2284011; active means hit-call score of the fitted dose curve at least 0.9, where 1 is the maximum; inactive means score below 0.9)
Outline: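 High-content imaging of CellEvent Caspase 3/7 Green signal follows a six-hour exposure, with eight concentrations per chemical. MCF-7 cells grown in DMEM plus 10% fetal bovine serum; activity fitted in both directions against DMSO.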

[28] = CCTE_Harrill_HTTr_CellCount_MCF7: CCTE's Cell Proliferation Assessment for the High-Throughput Transcriptomics (HTTr) Platform, Harrill Lab (AID 2284012);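 further: count of Hoechst-stained nuclei per well by high-content imaging in MCF-7 cells; cells exposed to compound for six hours; intended direction is loss of nuclei count meaning fewer cells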
Outline: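 Readout: Hoechst nuclear count by high-content imaging. MCF-7, 8-point dilution series, 6 h exposure. Bidirectional fit vs DMSO baseline.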

Measured: AC50

c1ccc(SCCSc2ccccc2)cc1
inactive: [1] | [2] | [3]

CCCCCCCCCCCCCCCCN(C)C
inactive: [1] | [4]

c1cc2c3c(c1)ccc1cccc(c13)C2
not listed: PGR (gene 5241) [19] | PGR (gene 5241) [20] | [21] | PGR (gene 5241) [22] | PGR (gene 5241) [23] | [24] | [25] | [26] | [27] | [28]
inactive: all other assays above

CN(C)C=Nc1c(I)cc(I)c(CCC(=O)O)c1I
inactive: [1] | [4]

CN(C)Cc1ccccc1
inactive: [1] | [2] | [4] | [3]

CN1CC[C@H](c2c(O)cc(O)c3c(=O)cc(-c4ccccc4Cl)oc23)[C@H](O)C1
inactive: PGR (gene 5241) [19] | [21] | PGR (gene 5241) [22] | [24] | [25]
active: PGR (gene 5241) [20] 0.206 µM | PGR (gene 5241) [23] 0.565 µM

[K+]
inactive: [26] | [27] | [28]
